Hits are enriched below; roughly 10% of the tested compounds scored in any of these assays.
Sfp PPTase inh – qHTS Assay for Inhibitors of Bacillus subtilis Sfp phosphopantetheinyl transferase (PPTase); 4'-phosphopantetheinyl transferase ffp (Bacillus subtilis), Q9F4F7; Biochemical Sfp PPTase activity, qHTS; Potency, µM, most hits filed as inhibitors; actives 3.5% (n = 310,000); AID 1490, 2009;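 note: the enzyme is Sfp with the accession as filed and its product quenches rhodamine fluorescence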
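Step 1, compound plus 15 nM Sfp-PPTase, 15 min, room temperature. Step 2, add rhodamine-CoA (5 uM) and BHQ-2-YbbR (12.5 uM). Step 3, read 525/598 nm fluorescence at 0 and 30 min.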
PLK1 PBD block – qHTS for Inhibitors of PLK1-PDB (polo-like kinase 1 - polo-box domain): Primary Screen. Serine/threonine-protein kinase PLK1 (Homo sapiens), P53350. Plk1 PBD binding of FITC phosphopeptide, fluorescence polarization. Potency, µM, most hits filed as inhibitors. actives 2.8% (n = 360,000); note: series mostly up to about 57 µM; nearly all actives have a fitted effect of over 65% in size
VDR inhibitor – Inhibitors of the vitamin D receptor (VDR): qHTS. actives 0.93% (n = 400,000). VDR-SRC2-3 peptide fluorescence polarization, 2 h. Potency, µM, hits mostly inhibitors. AID 504847, 2011. Vitamin D3 receptor (Homo sapiens), P11473
Target sequence (P11473 whole entry, looked up): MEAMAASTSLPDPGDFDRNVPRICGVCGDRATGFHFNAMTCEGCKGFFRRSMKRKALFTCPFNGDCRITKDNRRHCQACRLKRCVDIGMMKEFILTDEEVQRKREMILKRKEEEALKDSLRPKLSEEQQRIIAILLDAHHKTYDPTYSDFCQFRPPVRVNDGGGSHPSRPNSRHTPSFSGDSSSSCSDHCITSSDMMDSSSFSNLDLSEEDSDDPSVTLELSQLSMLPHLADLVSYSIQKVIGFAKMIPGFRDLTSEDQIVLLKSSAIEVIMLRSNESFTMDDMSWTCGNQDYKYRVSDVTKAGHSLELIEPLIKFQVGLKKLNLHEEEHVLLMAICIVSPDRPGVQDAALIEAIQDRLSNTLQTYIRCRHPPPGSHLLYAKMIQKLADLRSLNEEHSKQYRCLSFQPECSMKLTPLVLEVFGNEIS
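Compounds are added to VDR with labelled SRC2-3 coactivator peptide and held 2 h at room temperature. Inhibition of the VDR–peptide interaction is then read as a change in fluorescence polarization.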
G9a block – qHTS Assay for Inhibitors of Histone Lysine Methyltransferase G9a | Histone-lysine N-methyltransferase EHMT2 (Homo sapiens), Q96KQ7 | G9a H3K9 monomethylation, AlphaScreen, 2 h | Potency, µM (series often up to 102 µM), actives largely listed as inhibitors | actives 8.8% (n = 350,000); note: nearly all actives have a fitted effect of over 75% in size
Target sequence (Q96KQ7 913-1193 limits assumed): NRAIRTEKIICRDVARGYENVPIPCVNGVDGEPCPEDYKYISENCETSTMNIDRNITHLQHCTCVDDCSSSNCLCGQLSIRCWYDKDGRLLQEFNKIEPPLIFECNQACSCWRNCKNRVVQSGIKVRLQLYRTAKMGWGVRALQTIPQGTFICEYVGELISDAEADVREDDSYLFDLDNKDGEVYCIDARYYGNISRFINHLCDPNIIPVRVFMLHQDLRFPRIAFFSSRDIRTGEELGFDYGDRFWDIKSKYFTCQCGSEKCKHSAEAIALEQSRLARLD
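G9a (20 nM) preincubated 15 min RT with compounds, then 500 nM biotinylated H3K9 peptide and 20 uM SAM added; 2 h RT reaction. Monomethyl-H3K9 product detected by AlphaScreen with anti-H3K9me1 antibody, streptavidin donor and anti-rabbit IgG acceptor beads.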
CCT modulator – High-Throughput Screening for Modulators of Cytosolic Chaperonin Activity. purified chaperonin ATPase assay, HTRF ADP detection, 30 min. AID 651819, 2012. activity change, % (test concentration not listed), hits read low. actives 0.3% (n = 360,000); in the data active = activity change below about -30%
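ATPase activity: ADP formed was measured by HTRF Transcreener (665/615 nm ratio) after 30 min at 37 deg C with 10 uM ATP. Compounds screened at one 76 uM concentration against 40 or 20 nM TRiC in Tris pH 7.4/KCl/MgCl2/DTT buffer.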
MmCpn inh – Inhibitors of TCP-1 ring complex (TRiC) of Methanococcus maripaludis (MmCpn): qHTS; Potency, µM (series often up to 76.9 µM), most hits filed as inhibitors; purified Mm-Cpn ATPase, ADP Transcreener TR-FRET; actives 0.031% (n = 330,000); AID 504842, 2011; Chaperonin Mm-Cpn (Methanococcus maripaludis); note: nearly all actives have a fitted effect of over 80% in size
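25 nM Mm-CPN + cpd, 10 min 37°C; + 10 uM ATP, 30 min 37°C; buffer 30 mM Tris pH 7.4, 100 mM KCl, 5 mM MgCl2, 1 mM DTT; Transcreener ADP HTRF detection 30 min RT.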
Hits are given with their value; ! = not confirmed by another sample; [ ] = dose if it differs, or a comment. Unless noted, calls come from the whole dose curve; as a rule, active = well fitted curve in the direction sought with a large enough effect; inconclusive = small, poorly fitted or top-dose-only effect, or another doubt; inactive = no such curve, though single readings can be large; an effect the other way counts as inactive or inconclusive.

For COc1ccc(NC(=O)c2ccc(CNS(=O)(=O)c3ccc4c(c3)C(C)(C)C(=O)N4C)cc2)cc1 the results were VDR inhibitor inactive and G9a block inactive.
For CCOC(=O)c1sc(=S)n(CC)c1N the results were Sfp PPTase inh inactive, PLK1 PBD block inactive, VDR inhibitor inactive, G9a block inconclusive, CCT modulator inactive and MmCpn inh inactive.
For CCOC(=O)c1cc(S(=O)(=O)Nc2ccc(OC(F)(F)F)cc2)[nH]n1 the results were VDR inhibitor inactive and G9a block 3.2µM.
CCOC(=O)N1CCc2c(sc(NCc3cccs3)c2C(=O)Nc2cc(OC)ccc2OC)C1 was read as VDR inhibitor inactive and G9a block 1.58µM.
`CCCCn1c(=O)n(Cc2cccc(F)c2)c(=O)c2c1ncn2Cc1ccco1` gave Sfp PPTase inh 40µM, PLK1 PBD block inconclusive, VDR inhibitor inactive, G9a block inactive[12.7 µM], CCT modulator inactive and MmCpn inh inactive.
`O=C(NCc1ccccn1)c1cc(-c2ccc(-c3ccccc3)cc2)nc2ccccc12` gave Sfp PPTase inh 25.1µM, PLK1 PBD block inconclusive, VDR inhibitor inactive, G9a block 3.16µM, CCT modulator inactive and MmCpn inh inconclusive.
`Cc1cc(C(=O)CSc2cccc[n+]2[O-])c(C)n1-c1ccc(Br)cc1` gave Sfp PPTase inh inactive, G9a block 35µM and MmCpn inh inactive.
For CCSc1nc2ccccc2n1C(=O)/C=C\c1ccc(OC)c(OC)c1 the results were Sfp PPTase inh 50µM, PLK1 PBD block inactive, VDR inhibitor 50µM, G9a block inactive[12.7 µM], CCT modulator inactive and MmCpn inh inactive.
Screening Cc1nc(C/C(=N\Nc2ccccc2)c2ccc(O)cc2O)cs1 returned Sfp PPTase inh 17.8µM, PLK1 PBD block inactive, VDR inhibitor inactive, G9a block 4.47µM, CCT modulator inactive and MmCpn inh inactive.
CC1=NN(Cc2ccccc2)C(=O)C1C(c1ccc(Cl)cc1)C(C#N)C#N (configuration not stated) was read as Sfp PPTase inh inactive, PLK1 PBD block 7.5µM, VDR inhibitor 40µM, G9a block inconclusive, CCT modulator inactive and MmCpn inh inactive.
For c1cn(-c2cc(-c3ccc4c(c3)OCO4)ncn2)cn1 the results were Sfp PPTase inh inactive, VDR inhibitor inactive and G9a block inactive[0.501 µM].
COc1ccc(C#Cc2cnc(Cl)c3cncnc23)cc1OC was read as VDR inhibitor inactive.
`O=C(Oc1cccc(Oc2ccccc2)c1)N1CCOCC1` gave Sfp PPTase inh inactive, PLK1 PBD block inactive, VDR inhibitor inactive, G9a block inactive, CCT modulator inactive and MmCpn inh inactive.
For Cc1ccc(NC(=O)c2cc(S(=O)(=O)N3CCc4ccccc43)cn2C)c(Cl)c1 the results were VDR inhibitor inactive and G9a block inactive.
Screening O=C(NCCCc1nc2ccccc2n1Cc1ccccc1Cl)c1ccco1 returned VDR inhibitor inactive and G9a block inactive.
`Cc1ccc2oc3c(c(=O)c2c1)C(c1ccc(OCC(N)=O)cc1)N(Cc1ccc2c(c1)OCO2)C3=O` (configuration not stated) gave VDR inhibitor inactive and G9a block inactive.
N#Cc1c(N2CCN(C(=O)c3ccccc3)CC2)nc(-c2ccccc2)c2c1CCCC2 was read as Sfp PPTase inh inconclusive, PLK1 PBD block inactive, VDR inhibitor inactive, G9a block inactive[12.7 µM], CCT modulator inactive and MmCpn inh inactive.
For OCCN(Cc1ccccc1)Cc1cccc(C(F)(F)F)c1 the results were Sfp PPTase inh inactive, PLK1 PBD block inactive, VDR inhibitor inactive, G9a block 18µM and CCT modulator inactive.
For COc1cccc(NC(=O)CN2C(=O)CC(c3ccco3)Sc3ccccc32)c1 (configuration not stated) the results were VDR inhibitor inactive and G9a block inconclusive.
`CCc1ccccc1NC(=O)C(CCSC)NS(=O)(=O)c1ccc2c(c1)oc(=O)n2C` (configuration not stated) gave VDR inhibitor inactive and G9a block inactive.
`CCCC1=Nc2cc(C(=O)N3CCN(c4ccccn4)CC3)ccc2Sc2ccc(C)cc21` gave Sfp PPTase inh inactive, PLK1 PBD block inactive, VDR inhibitor inactive, G9a block 16µM, CCT modulator inactive and MmCpn inh inactive.
For COc1ccccc1C(=O)Nc1cccc(C(=O)OCc2cc(=O)n3ccsc3n2)c1 the results were VDR inhibitor inactive and G9a block inactive.
Cc1ccoc1C(=O)NCCNc1ccc(Cl)cc1[N+](=O)[O-] was read as Sfp PPTase inh inactive, PLK1 PBD block inactive, VDR inhibitor inactive, G9a block 18µM, CCT modulator inactive and MmCpn inh inactive.
c1cncc(-c2ccc3ncnc(NC4CCNCC4)c3c2)c1 was read as Sfp PPTase inh inactive, VDR inhibitor inactive and G9a block inactive[0.501 µM].
COc1cc(/C=C(\C#N)c2nc3ccccc3[nH]2)cc(Cl)c1OCc1ccccc1Cl was read as VDR inhibitor inactive and G9a block inactive.
Screening COc1ccccc1NC(=O)CN1CCC(n2nnc3cc(F)ccc32)CC1 returned Sfp PPTase inh inactive, PLK1 PBD block inactive, VDR inhibitor inactive, G9a block inactive[12.7 µM], CCT modulator inactive and MmCpn inh inactive.
COc1ccc(CN2CCCCC2c2cccnc2)c(OC)c1C (configuration not stated) was read as Sfp PPTase inh inactive, PLK1 PBD block inactive, VDR inhibitor inactive, G9a block 79.4µM, CCT modulator inactive and MmCpn inh inactive.
Cc1ccc(-c2c3c(nc4sc(C(N)=O)c(N)c24)CCC3)cc1 was read as Sfp PPTase inh inactive, PLK1 PBD block inactive, VDR inhibitor inactive, G9a block inactive, CCT modulator inactive and MmCpn inh inactive.
`CC1CN(C2CCN(S(=O)(=O)c3ccc4ccccc4c3)CC2)CC(C)O1` (configuration not stated) gave Sfp PPTase inh 31.6µM, PLK1 PBD block inactive, VDR inhibitor inactive, G9a block 6.31µM, CCT modulator inactive and MmCpn inh inactive.
Screening CCOC(=O)c1c(-c2ccc(C)cc2)csc1NC(=O)c1cc(-c2ccc(OC)cc2)on1 returned VDR inhibitor inactive and G9a block inactive.
`COc1ccc(OC)c(NC(=O)N2CCC(CN3CCCCC3)CC2)c1` gave VDR inhibitor inactive and G9a block inactive.
